# This is a sample that favours compounds with a hit; in the whole collection about 9.2% have one here.
# Rab9 prom act: activators of Rab9 promoter | 320,000 compounds, 2.8% hits | Potency, µM (top dose mostly 9.22 µM), inactives show at the top dose activation, negative = inhibition, hits mostly activators | Huh7 Rab9 promoter-luciferase reporter, luminescence, 24 h; also: % of control where 0% means no effect; nearly all actives have a fitted effect of over 60% in size
#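 Huh7 reporter line, Rab9 promoter upstream of luciferase. Compound exposure 24 h at 37 °C in reduced-serum medium with 10% FBS. Read-out: luminescence.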
# NPC1 promoter act: activates the NPC1 promoter; 320,000 compounds, 2.4% hits; Huh7 NPC1 promoter luciferase reporter, 24 h; Potency, µM (top dose mostly 9.22 µM), inactives show top-dose activation, actives largely listed as activators; also: % of control where 0% means no effect; nearly all actives have a fitted effect of over 60% in size
#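 Stable NPC1-promoter luciferase Huh7 line; cpd (DMSO) 24 h, 37 °C, 5% CO2; Amplite luciferase reagent 10 min RT; luminescence readout. qHTS format.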
# FLuc modulator: firefly luciferase modulation, counter-screen for miR-21 project; P08659; purified FLuc, Km substrates, luminescence inhibition; Potency, µM (highest dose often 57.5 µM), for the others: at the top dose activity change, negative = inhibition, actives largely listed as inhibitors; 360,000 compounds, 6.9% hits;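 also: plate controls were vehicle for no effect and reference inhibitor for full effect; nearly all actives have a fitted effect of over 55% in size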
# Target sequence (P08659 whole entry, looked up): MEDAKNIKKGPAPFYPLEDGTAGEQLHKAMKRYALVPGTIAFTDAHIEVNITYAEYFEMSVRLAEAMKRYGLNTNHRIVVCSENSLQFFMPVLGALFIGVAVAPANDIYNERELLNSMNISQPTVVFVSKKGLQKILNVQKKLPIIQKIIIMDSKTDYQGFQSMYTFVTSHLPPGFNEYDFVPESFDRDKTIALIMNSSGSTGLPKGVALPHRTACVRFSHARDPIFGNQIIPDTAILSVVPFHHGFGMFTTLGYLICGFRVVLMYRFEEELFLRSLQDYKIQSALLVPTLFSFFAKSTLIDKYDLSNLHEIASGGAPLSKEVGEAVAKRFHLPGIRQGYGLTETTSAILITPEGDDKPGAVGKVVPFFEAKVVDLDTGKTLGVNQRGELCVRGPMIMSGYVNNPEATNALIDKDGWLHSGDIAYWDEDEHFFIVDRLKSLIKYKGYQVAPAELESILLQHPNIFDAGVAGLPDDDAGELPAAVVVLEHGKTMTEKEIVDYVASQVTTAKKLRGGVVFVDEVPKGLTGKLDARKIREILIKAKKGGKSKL
#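 Purified P. pyralis luciferase, 10 nM final, with Km-level 10 uM D-luciferin and 10 uM ATP in 50 mM Tris acetate pH 7.5, 10 mM Mg acetate, 0.01% Tween-20, 0.05% BSA; 6-point qHTS titration about 60 µM downward; luminescence read.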
# ELG1 genotoxic: inducers of genotoxicity in HEK293T ELG1-luciferase cells; HEK293T ELG1-luciferase reporter, luminescence, 16 h; Potency, µM (top dose mostly 46 µM), for the others: top-dose activity change, positive = activation, actives largely listed as activators; 330,000 compounds, 1.3% hits; AID 504466; also: % of control where 0% means no effect; nearly all actives have a fitted effect of over 60% in size
#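 Reporter readout depends on ELG1 protein level, which increases with genetic stress. After 16 hr compound exposure at 37 °C, luciferase activity was quantified using ONE-Glo.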
# ELG1 DNA repair: inhibitors of ELG1-dependent DNA repair in HEK293T cells | 330,000 compounds, 2.3% hits | Potency, µM (series often up to 46.1 µM), for inactives: at the highest dose activity change, negative = inhibition, actives largely listed as inhibitors | AID 504467 | HEK293T ELG1-luciferase reporter, luminescence, 16 h; DNA damage induced by 5-fluorouridine; also: % is scaled to controls: 0 for no effect and ±100 for the full control effect; nearly all actives have a fitted effect of over 55% in size
#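 Luminescence from the luciferase reporter, measured 30 min after ONE-Glo reagent at room temperature, was the read-out. Beforehand, 2,000 cells per well were exposed for 16 hr at 37 °C to 5-fluorouridine together with compound or vehicle.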
# SMN2 splice enh: enhancers of SMN2 splice variant expression | HEK293 SMN2-luciferase splicing reporter, luminescence, 30-36 h | Potency, µM (titrated, usually from 46.1 µM), inactives show at the highest dose activity change, positive = activation, most hits filed as activators | 210,000 compounds, 2.8% hits | AID 1458; also: % of control where 0% means no effect; nearly all actives have a fitted effect of over 55% in size
#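 qHTS luciferase splicing reporter: luminescence rises when SMN2 exon 7 is included in transfected HEK293 cells. Compound exposure lasted 30-36 h at 37C, with 4.5 mM final sodium butyrate as control, followed by a ONE-Glo read.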
# Active calls of the source: *; ? = inconclusive; . = no result shown; [ ] = another dose, or the depositor's remark. Calls follow the shape of the dose curve; as a rule, active = well fitted curve in the direction sought with a large enough effect; inconclusive = small, poorly fitted or top-dose-only effect, or another doubt; inactive = no such curve, though single readings can be large; an effect the other way counts as inactive or inconclusive. Potency is read from the fitted curve at half-maximal effect.
SMILES,Rab9 prom act,NPC1 promoter act,FLuc modulator,ELG1 genotoxic,ELG1 DNA repair,SMN2 splice enh
Cc1ccc(-c2csc3nc(SCC(N)=O)n(Cc4ccccc4)c(=O)c23)cc1,2.7%,-4.0%,-1.2%,-6.6%,23.1µM*,-0.9%
Cc1cc(C)nc(S/C=C/C(=O)c2ccc(F)cc2)n1,-18.9%,-6.1%,1.9µM*,15.6%,?,.
COc1ccc(-c2nn(-c3ccccc3)cc2/C=N/NC(=O)c2ccc3c(c2)OCO3)cc1,3.2%,0.9%,?,-7.8%,?,25.3%
CCCCn1c(N)c(N(CC)C(=O)c2cccs2)c(=O)[nH]c1=O,.,.,.,2.2%,0.8%,.
O=C(NC(Cc1ccccc1)c1nc2ccccc2[nH]1)c1cccc([N+](=O)[O-])c1 (stereo not given),-3.3%,9.9%,-17.7%,-3.0%,1.7%,.
O=C(NN=C1C2CC3CC(C2)CC1C3)c1cccs1,1.0%,1.2%,-17.9%,?,?,2.2%
COC(=O)c1cc(NC(=O)COC(=O)C2COc3ccccc3O2)cc(C(=O)OC)c1 (stereo not given),.,.,.,14.1%,20.7%,.
O=C(Nc1ccccc1)OCCOc1cccc(Br)c1,6.6%,1.5%,-9.0%,3.1%,1.8%,.
O=C(NN1CCOCC1)c1cn(-c2ccccc2)nc1-c1cccs1,1.1%,0.5%,21.3µM*,1.0%,?,.
COCc1nc2oc3ccc(C)cc3c(=O)c2cc1C(=O)OC,1.78µM*,?,10.7µM*,?,?,.
O=C(NC1=NCCS1)c1cc(Cl)ccc1Cl,2.6%,-5.1%,-7.7%,-1.1%,13.3%,.
Cc1cc(C)c2nc(NC(=O)c3ccc([N+](=O)[O-])o3)sc2c1,21.0%,-0.5%,?,-7.1%,?,.
O=c1cccccc1NN=C1CCCCCC1,3.16µM*,2.24µM*,6.01µM*,14.6µM*,?,.
COc1ccccc1NC(=O)CSc1nnc(NC(=O)c2ccco2)s1,7.7%,-1.3%,15.1µM*,13.9%,27.9%,.
COc1ccc(-c2nnc(SCC(=O)N3CCOCC3)o2)cc1OC,-1.8%,-2.0%,-1.6%,-0.8%,-0.8%,12.2%
Cn1c(N)c(C(=O)c2cc(-c3ccncc3)nc3ccccc23)c(=O)n(C)c1=O,0.5%,-1.9%,23.9µM*,?,?,11.7%
N#C/C(=C/c1ccc(N2CCOCC2)o1)C(=O)NC1CCCCC1,23.7%,3.4%,12µM*,3.3%,-4.1%,.
CCCCOC(=O)Nc1nnc(/C=C/c2ccc(OC)cc2)s1,-1.0%,-4.3%,?,2.5%,?,-4.0%
Cc1ccnc(NC(=O)CNC(=O)c2cccs2)c1,-3.9%,2.2%,0.5%,3.5%,8.0%,.
CC(C)(C)OC(=O)n1cc(/C=N/NC(=O)c2ccco2)c2ccccc21,16.8%,21.7%,9.53µM*,8.0%,?,.
Cc1nn(Cc2ccc(Cl)c(Cl)c2)c(C)c1NC(=O)c1noc2c1CCCCC2,-0.6%,17.9%,2.5%,1.8%,1.2%,-46.5%
C[C@H](CO)N1C[C@H](C)[C@@H](CN(C)C(=O)Nc2ccc3c(c2)OCO3)Oc2c(NC(=O)Nc3ccccc3)cccc2C1=O,.,.,.,-5.2%,6.51µM*,.
CCOC(=O)N1CCN(C(=O)CSc2nnc(-c3ccc(C)c(C)c3)o2)CC1,5.1%,-0.3%,?,1.3%,?,-7.1%
CCc1ccc(OCc2nc(-c3ccccn3)no2)c(Br)c1,0.398µM*,0.316µM*,0.536µM*,?,?,0.501µM*
Cc1ccc(Cl)c2c1=NC(=O)C=2c1[nH]c(=S)[nH]c1O,-1.2%,1.5%,19µM*,-8.5%,-4.9%,28.9%
SMILES,Rab9 prom act,NPC1 promoter act,FLuc modulator,ELG1 genotoxic,ELG1 DNA repair,SMN2 splice enh
COc1ccc(NC(=O)CSc2nnc(NC(=O)c3ccco3)s2)cc1,15.6%,14.4%,15.1µM*,16.6%,?,?
CCOc1ccc(-n2ccnc2SCC(=O)Nc2nc3ccc(C)cc3s2)cc1,.,.,2.6%,.,.,.
NC(=O)N/N=C/c1ccccc1OCC(=O)NCc1ccccc1,-4.1%,0.3%,1.4%,-0.9%,-14.2%,0.1%
Cc1cccc(C)c1NC(=O)c1cccc2c1-c1ccccc1C2=O,-6.2%,-0.5%,-0.3%,3.7%,19.9%,16.1%
Cc1ccc2sc(NNC(=O)c3cc(=O)c4ccccc4o3)nc2c1C,19.2%,16.1%,9.53µM*,?,?,.
O=C(O)c1ccccc1Nc1ccc(OC(F)F)cc1,16.8%,12.1%,21.3µM*,7.6%,?,15.7%
O=C(Nc1ccc(Cl)cc1Cl)c1ccc(Br)o1,?,2.24µM*,13.5µM*,?,?,.
O=C(Nc1ccc(NC(=O)c2ccccc2F)cn1)c1ccco1,0.562µM*,0.316µM*,1.9µM*,?,?,.
CC(C)NC(=O)COc1coc(CN2CCN(c3ccccc3F)CC2)cc1=O,0.3%,-2.4%,-1.5%,-0.6%[9.26 µM],0.0%,.
COc1ccc(-c2nc3ccccc3c(=O)[nH]2)cc1,0.708µM*,1.41µM*,3.38µM*,9.2µM*,?,.
CCN(CC)c1ccc(/C=N/NC(=O)Cc2cccs2)c(O)c1,-38.9%,-30.0%,?,?,19.2%,-93.2%
CSc1ncc(C(=O)Nc2cccnc2)c(C(F)(F)F)n1,-1.6%,4.6%,1.9%,-1.4%,-10.8%,.
O=C1/C(=C/c2ccccn2)SC(=S)N1CCc1ccccc1,3.55µM*,?,-2.6%,?,?,.
CC1=CCC(COC(=O)Nc2ccccc2)CC1 (stereo not given),3.98µM*,2.82µM*,6.75µM*,?,?,17.8µM*
CCOc1ccc(S(=O)(=O)/N=C(/Nc2ccc(OC)cc2)c2ccccc2)cc1,8.8%,12.0%,-2.3%,5.6%,14.5%,.
Cc1cccc(N2CCN(CCCNC(=O)c3nnc(Cc4c(F)cccc4Cl)o3)CC2C)c1 (stereo not given),.,.,-5.0%,.,.,-16.6%
COc1ccc(/C=N/NC(=O)c2ccc3c(c2)OCCO3)cc1[N+](=O)[O-],-1.3%,7.9%,1.4%,11.8%,13.0%,-5.7%
Cc1cccc(Nc2nnc(-c3ccc(C)c(S(=O)(=O)N4CCN(C)CC4)c3)c3ccccc23)c1,.,.,-18.6%,.,.,-35.5%
Cc1c(-c2nc(-c3ccccc3)no2)nnn1-c1ccc(F)c(Cl)c1,.,.,-3.4%,.,.,.
CCCCc1nc2cc(C(=O)N3CCCCC3CC(=O)OCC)ccc2o1 (stereo not given),?,22.9%,3.4%,-0.6%,15.7%,.

# Source: PubChem BioAssay
